These results are taken from PubChem BioAssay (NCI).

About 83,000 compounds went through this panel and 20% of them were active in at least one assay; those are over-represented in the sample as a whole.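 Results are percent growth after 48 hours of single-concentration exposure. 100 means growth as in untreated cells, lower positive values show inhibition; negative values down to -100 show cell death.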 A number with no mark means an inactive call. Active and inactive are the calls of the source. Rule for the calls: active = growth percent below 10; inactive = the rest.

Among the test systems are BT-549 breast; MDA-MB-435 melanoma; SW-620 colon; MCF7 breast; HCT-116 colon; HCC-2998 colon; KM12 colon.
Common to all, as to experiment: NCI-60 one-dose screen, 48 h (100 = growth as untreated, 0 = no growth, -100 = all killed)
What all share (details): 10 µM

For the compound `O=C(O)C(SC(C(=O)O)c1ccccc1)c1ccccc1` (stereo unspecified), the growth is 101% with BT-549 breast; 116% in the experiment with MDA-MB-435 melanoma; 107% in the experiment on SW-620 colon; 96.3% in the experiment with MCF7 breast; 106% in the experiment on HCT-116 colon; 103% in the experiment with HCC-2998 colon. In the experiment on KM12 colon, the growth was 113%.
For the compound `N#CCCN(NC(=O)OCc1ccccc1)C(=O)OCc1ccccc1`, the growth was 109% with BT-549 breast; 105% with MDA-MB-435 melanoma; 102% in the experiment with SW-620 colon; 107% with MCF7 breast; 95.4% with HCT-116 colon; 106% with HCC-2998 colon. The growth with KM12 colon is 109%.
Regarding `CSC1=NCCCC1`, the growth in the experiment with BT-549 breast was 108%; with MDA-MB-435 melanoma, 108%; in the experiment with SW-620 colon, 114%; in the experiment with MCF7 breast, 97.8%; with HCT-116 colon, 109%; in the experiment on HCC-2998 colon, 115%. The growth with KM12 colon was 113%.
As to `CCCCOC(=O)Oc1ccc(C(=O)Oc2ccc(OCC)cc2)cc1`, the growth with BT-549 breast is 85.9%; in the experiment with MDA-MB-435 melanoma, 93.4%; with SW-620 colon, 110%; in the experiment with MCF7 breast it was 123%; in the experiment with HCT-116 colon, 98.2%; with HCC-2998 colon, 102%. Besides, in the experiment on KM12 colon, the growth was 94.8%.
Consider `COc1ccc(-c2nn(-c3cccc(NC(=O)Nc4cc(C(F)(F)F)cc(C(F)(F)F)c4)c3)cc2-c2ccncc2)cc1Cl`, for which the growth with BT-549 breast was -1.8% (active); with MDA-MB-435 melanoma, -42.8% (active); in the experiment with SW-620 colon, 10.9%; in the experiment on MCF7 breast, 0.561% (active); in the experiment on HCT-116 colon, -22% (active); with HCC-2998 colon, 8.03% (active). In addition, the growth with KM12 colon was -2.5% (active).
On to `Clc1ccc(Sc2nc(NC3CC3)nc(Sc3ccc(Cl)cc3)n2)cc1`, for which the growth was 104% with BT-549 breast; 87.8% in the experiment with MDA-MB-435 melanoma; 83.3% with SW-620 colon; 72% in the experiment with MCF7 breast; 53.7% in the experiment on HCT-116 colon; 90.2% in the experiment with HCC-2998 colon. Also, in the experiment with KM12 colon, the growth was 76.6%.
Consider `CN(C)c1ccc(N=C2C=CC(=O)c3ccccc32)cc1`, for which the growth in the experiment with BT-549 breast was 94.5%; in the experiment with MDA-MB-435 melanoma, -87% (active); in the experiment on SW-620 colon, 93.3%; in the experiment with MCF7 breast it was 53.1%; in the experiment on HCT-116 colon it was 78.4%; in the experiment with HCC-2998 colon it was 67.3%. In addition, the growth in the experiment with KM12 colon was 54.8%.
For `O=C(Nc1cccc(-n2cc(-c3ccncc3)c(-c3ccc(O)c(Cl)c3)n2)c1)c1ccc(N2CCOCC2)c(C(F)(F)F)c1`, the growth in the experiment with BT-549 breast is 47.2%; with MDA-MB-435 melanoma it was 53.9%; with SW-620 colon it was 36.3%; in the experiment on MCF7 breast, 24.6%; in the experiment on HCT-116 colon it was 26.7%; with HCC-2998 colon it was 23.6%. Also, in the experiment with KM12 colon, the growth was 14.9%.
With `COc1ccc2c(c1)sc1nc(-c3ccccc3)c(-c3ccc(O)c(OC)c3)n12`, the growth in the experiment on BT-549 breast was 68.2%; in the experiment on MDA-MB-435 melanoma it was -24.6% (active); with SW-620 colon, 39.9%; in the experiment with MCF7 breast, 93.4%; with HCT-116 colon, 33.2%; with HCC-2998 colon, 42.5%. For the same compound, the growth with KM12 colon was 37.1%.
With `CCCCC/C=C/C(=O)CCc1ccc(O)c(OC)c1`, the growth is 66.9% with BT-549 breast; 19.4% in the experiment on MDA-MB-435 melanoma; 68.4% in the experiment on SW-620 colon; 1.77% (active) with MCF7 breast; 13.6% with HCT-116 colon; 21% with HCC-2998 colon. The growth with KM12 colon is 31.1%.
In the case of `Cc1cccc(Cl)c1NC(=O)c1ccc2nc(NC(=O)NC3CCN(C)CC3)sc2c1`, the growth in the experiment on BT-549 breast was 98.2%; with MDA-MB-435 melanoma it was 82.9%; in the experiment on SW-620 colon, 98.4%; in the experiment with MCF7 breast it was 94%; in the experiment on HCT-116 colon, 81.9%; with HCC-2998 colon, 105%. For the same compound, the growth with KM12 colon was 105%.
For the compound `NC1(C(=O)O)CSSC1`, the growth is 85.4% in the experiment with BT-549 breast; 89.4% with MDA-MB-435 melanoma; 99.4% in the experiment on SW-620 colon; 43.4% in the experiment with MCF7 breast; 83.1% with HCT-116 colon; 118% in the experiment with HCC-2998 colon. The growth in the experiment on KM12 colon was 93.4%.
Regarding `NC(=O)c1ccc(-c2cccc3c(=O)nc(N4CCOCC4)oc23)cc1`, the growth was 98.1% with BT-549 breast; 107% in the experiment with MDA-MB-435 melanoma; 104% in the experiment on SW-620 colon; 90.3% with MCF7 breast; 104% with HCT-116 colon; 101% in the experiment with HCC-2998 colon. Besides, in the experiment on KM12 colon, the growth is 97.6%.
As to `CC(=O)N(C)c1ccc(Nc2ccc(Nc3ccc(N(C)C(C)=O)cc3)c3c2C(=O)c2ccccc2C3=O)cc1`, the growth was 84.4% in the experiment on BT-549 breast; 101% with MDA-MB-435 melanoma; 84.1% in the experiment on SW-620 colon; 52% in the experiment with MCF7 breast; 73.5% in the experiment on HCT-116 colon; 89.6% with HCC-2998 colon. Further, in the experiment on KM12 colon, the growth is 71.1%.
For the compound `CCN(CC)CCCC(C)Nc1nc(-c2ccc(OC)cc2)nc2cc(Cl)ccc12` (stereo unspecified), the growth in the experiment on BT-549 breast is 75.6%; with MDA-MB-435 melanoma, 35%; with SW-620 colon it was 80.9%; in the experiment on MCF7 breast, 44.6%; with HCT-116 colon it was 47.1%; in the experiment with HCC-2998 colon, 54.1%. The growth in the experiment on KM12 colon is 66.3%.
`COC(=O)C(C(C[N+](=O)[O-])c1ccccc1)=P(c1ccccc1)(c1ccccc1)c1ccccc1` (stereo unspecified): the growth is 93% in the experiment on BT-549 breast; 49.5% in the experiment on MDA-MB-435 melanoma; 69.8% with SW-620 colon; 30.2% in the experiment on MCF7 breast; 4.02% (active) with HCT-116 colon; 101% in the experiment on HCC-2998 colon. Besides, the growth in the experiment with KM12 colon was 88.3%.
As for `COc1ccc(-c2cc(/C=C/C(=O)c3cc(OC)c(OC)c(OC)c3)[nH]n2)cc1OC`, the growth in the experiment with BT-549 breast is 24%; with MDA-MB-435 melanoma, 4.69% (active); in the experiment with SW-620 colon, -65.6% (active); with MCF7 breast, -9.93% (active); with HCT-116 colon it was -46.5% (active); with HCC-2998 colon it was -75.7% (active). The growth in the experiment on KM12 colon was -61.6% (active).
`CC(C)(C)c1ccc(N2CSC(=S)N(c3ccc(C(C)(C)C)cc3)C2)cc1`: the growth with BT-549 breast was 98.9%; in the experiment on MDA-MB-435 melanoma, 99.7%; in the experiment on SW-620 colon, 106%; with MCF7 breast, 91.7%; in the experiment with HCT-116 colon, 91.8%; in the experiment on HCC-2998 colon, 96.4%. In the experiment on KM12 colon, the growth was 96.7%.
As to `CCN1Cc2c(/C=C/c3ccccc3)nc3ccc(OC)cc3c2N(c2cccc(Cl)c2)C1`, the growth in the experiment with BT-549 breast is 95.2%; in the experiment on MDA-MB-435 melanoma, 76.1%; with SW-620 colon, 67.4%; with MCF7 breast, 78.5%; in the experiment on HCT-116 colon, 45.8%; in the experiment on HCC-2998 colon it was 86%. Besides, in the experiment on KM12 colon, the growth is 94.2%.
As for `COC(=O)C1=NNC(=S)N(c2cc(C)[nH]n2)C(=O)C1`, the growth in the experiment on BT-549 breast was 107%; in the experiment on MDA-MB-435 melanoma it was 99.4%; in the experiment on SW-620 colon it was 102%; in the experiment on MCF7 breast, 96%; in the experiment on HCT-116 colon, 99.2%; in the experiment on HCC-2998 colon, 93.6%. Further, in the experiment on KM12 colon, the growth was 102%.
With `O=C1OCC2=C1C(c1ccc(Cl)c(Cl)c1)c1cc3c(cc1N2CCO)OCCO3` (stereo unspecified), the growth is 60.4% in the experiment with BT-549 breast; -52.6% (active) in the experiment with MDA-MB-435 melanoma; 19% in the experiment with SW-620 colon; 20.4% in the experiment with MCF7 breast; 19.8% in the experiment on HCT-116 colon; 4.49% (active) with KM12 colon.
For `CCOC(=O)C(CSC(c1ccccc1)(c1ccccc1)c1ccccc1)NC(=O)C(CSC(c1ccccc1)(c1ccccc1)c1ccccc1)NC(c1ccccc1)(c1ccccc1)c1ccccc1` (stereo unspecified), the growth with BT-549 breast was 109%; with MDA-MB-435 melanoma it was 86.1%; in the experiment on SW-620 colon, 104%; with MCF7 breast it was 95%; in the experiment on HCT-116 colon, 108%; with HCC-2998 colon it was 113%. In the experiment on KM12 colon, the growth was 111%.
For the compound `Nc1ccc2cc(S(=O)(=O)O)cc(O)c2c1N=Nc1ccc(F)cc1`, the growth was 102% in the experiment with BT-549 breast; 113% in the experiment on MDA-MB-435 melanoma; 104% with SW-620 colon; 111% in the experiment on MCF7 breast; 93.4% in the experiment with HCT-116 colon; 102% with HCC-2998 colon. The growth in the experiment with KM12 colon is 107%.
As to `O=C(CC(NC(=O)OCc1ccccc1)C(=O)OCc1ccccc1)OCc1ccccc1` (stereo unspecified), the growth in the experiment on BT-549 breast is 112%; in the experiment on MDA-MB-435 melanoma it was 102%; with SW-620 colon, 91.6%; in the experiment with MCF7 breast, 102%; with HCT-116 colon it was 97.4%; in the experiment with KM12 colon, 108%.
